Data taken from PubChem BioAssay AID1159580 (chemical genetic matrix, 2015).
The whole screen tested about 5,500 compounds, of which about 2,000 (36%) were called active. Roughly 18% stayed inconclusive and do not appear here. Cut-off read from the data, not from the text of the source: active = normalized growth mostly below about 0.91 (no sharp cut-off); inconclusive = no clear call, values can overlap the other calls; inactive = mostly above about 0.92. The list shows a part of the results.

Experiment: chemical genetic growth profiling, strain panel (AID 1159580);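 note: tested at 20 µM; growth read once vehicle control cultures reached saturation at 30 °C; 1 = growth at the plate median or of vehicle wells; lower values mean less growth of the strain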
Conditions: S. cerevisiae deletion strains, growth OD

Measured: normalized growth

Cc1cc(OCOc2ccc(Cl)c(C)c2)ccc1Cl
inactive: locus YAL013W, strain DEP1, hits give low values 0.984 | locus YBR229C, strain ROT2, hits give low values 0.988 | locus YCL061C, strain MRC1, hits give low values 1.03 | locus YDL101C, strain DUN1, hits give low values 1.05 | locus YDL134C, strain PPH21, hits give low values 0.995 | locus YDR150W, strain NUM1, hits give low values 0.997 | locus YEL061C, strain CIN8, hits give low values 0.992 | locus YGR078C, strain PAC10, hits give low values 1.01 | locus YGR229C, strain SMI1, hits give low values 0.999 | locus YHR030C, strain SLT2, hits give low values 0.814 | locus YHR087W, strain rtc3, hits give low values 0.955 | locus YJR043C, strain POL32, hits give low values 1.03 | locus YJR075W, strain HOC1, hits give low values 1.02 | locus YKL190W, strain CNB1, hits give low values 0.966 | locus YLR039C, strain RIC1, hits give low values 1.11 | locus YLR058C, strain SHM2 (second series), hits give low values 0.989 | locus YLR085C, strain ARP6, hits give low values 0.973 | locus YLR262C, strain YPT6, hits give low values 0.99 | locus YML094W, strain GIM5, hits give low values 0.982 | locus YMR219W, strain ESC1, hits give low values 0.991 | locus YMR263W, strain SAP30, hits give low values 0.927 | locus YMR307W, strain GAS1, hits give low values 0.834 | locus YNL153C, strain GIM3, hits give low values 1.01 | locus YNL298W, strain CLA4 (second series), hits give low values 1.04 | locus YNL322C, strain KRE1, hits give low values 0.982 | locus YNR030W, strain Alg12, hits give low values 0.97 | locus YOL006C, strain TOP1, hits give low values 0.916 | locus YPL055C, strain LGE1, hits give low values 0.975 | locus YPL241C, strain CIN2, hits give low values 1 | locus YPR135W, strain CTF4, hits give low values 0.999
